In PubChem BioAssay (Tox21) one finds Potency data, which are given here for 40 compounds.

SMILES strings stand for the structures. Inconclusive results are not listed. Entries that show only a call come without a potency. The source made the active and inactive calls. Calls follow the shape of the full dose curve.

The test is described as follows: qHTS assay to identify small molecule agonists of the NFkB signaling pathway - cell viability counter screen (AID 1159515). Also: nearly all actives have a fitted effect of over 55% in size. To be noted: NFkB-bla ME-180 viability, CellTiter-Glo luminescence, 5 h; series mostly up to 61 µM. The text has this:
National Center for Advancing Translational Sciences [NCATS]
NIH Chemical Genomics Center [NCGC]
U.S. Environmental Protection Agency [EPA]
National Institutes of Environmental Health Sciences [NIEHS]
National Toxicology Program [NTP]
U.S. Food and Drug Administration [FDA]
Transcription factors and their stimulated target gene expression play pivotal roles across many cellular processes including responses to environmental stimuli. Proper regulation of associated pathways is critical to maintain cell health and function. Constitutive activation of transcription factor pathways has been implicated in tumors as it may block cellular functions such as apoptosis and lead to invasion and metastasis. One important transcription factor that stimulates gene expression in response to cytokines, UV radiation, and other stimuli is nuclear factor-kappa B (NFkB). To measure activation of the NFkB pathway, the CellSensor NFkB-bla ME-180 cell line (Life Technologies, Carlsbad, CA) that stably expresses beta-lactamase reporter gene under the regulation of a NF-kB response element was used. This assay allows measurement of the NFkB pathway activity induced by compounds in a ME-180 cell line. This system quantitates NF-kB activity using a FRET-based assay system where beta-lactamase expression disrupts FRET, allowing for fluorescent measurement of activity. This cell line has been used to screen the Tox21 10K compound library and to identify compounds that induce the NFkB pathway activity. The cytotoxicity of the Tox21 compound library against the NFkB-bla ME-180 cell line was tested in parallel by measuring cell viability using the CellTiter-Glo assay in the same wells.
Tox21 Assay Protocol Summary:
NFkB-bla ME-180 cells were dispensed at 2,000 cells/6 uL of assay medium per well into black wall/clear-bottom 1536-well plates using a Multidrop Combi (ThermoFisher Scientific, Waltham, MA) dispenser. After the assay plates were incubated at 37 C and 5% CO2 for an overnight, 23 nL of compounds dissolved in DMSO, positive controls or DMSO only was transferred to the assay plate by a Pintool station (Kalypsys, San Diego, CA). The assay plates were incubated at 37 C and 5% CO2 for 5 hr. One uL of LiveBLAzer B/G FRET substrate (Life Technologies) was added using a Flying Reagent Dispenser (Aurora Discovery, San Diego, CA) and the plates were incubated at room temperature for 1.5 hr. Fluorescence intensity (405 nm excitation, 460 nm and 530 nm emissions) was measured using an Envision plate reader (PerkinElmer, Shelton, CT). For cytotoxicity, 3 ul/well of CellTiter-Glo reagent was added into the assay plates using an FRD. After 30 min incubation at room temperature, the luminescence intensity was measured using a ViewLux plate reader (PerkinElmer).
On the technique in general: In qHTS, concentration-response curves come from the screen itself.
On to `O=C(O)C(F)(F)C(F)(F)C(F)(F)C(F)(F)C(F)(F)C(F)(F)C(F)(F)F`, for which the Potency entry was “inactive”.

With `Nc1ccc(-c2ccccc2)cc1`, the Potency entry is “inactive”.

As for `CC(C)Oc1cc(-n2nc(C(C)(C)C)oc2=O)c(Cl)cc1Cl`, the Potency result was “inactive”.

For the compound `Oc1cc(Cl)c(Cl)cc1Cl`, the Potency result was “inactive”.

For the compound `Nc1ccc(Cl)cc1N`, the Potency result was “inactive”.

`CC(C)N(C(=O)SCC(Cl)=C(Cl)Cl)C(C)C`: the Potency result was “inactive”.

For `O=Cc1ccco1`, the Potency entry was “inactive”.

Consider `NNC(=S)NN`, for which the Potency entry was “inactive”.

On to `COP(=S)(OC)Oc1cc(Cl)c(Cl)cc1Cl`, for which the Potency result was “inactive”.

As for `Nc1ccc(-c2ccc(N)c(N)c2)cc1N`, the Potency entry was “inactive”.

For `Cc1cc(Cl)ccc1OCCCC(=O)O`, the Potency entry was “inactive”.

For the compound `OCC(O)CO`, the Potency result is “inactive”.

Take `CCC(CC)Nc1c([N+](=O)[O-])cc(C)c(C)c1[N+](=O)[O-]`: the Potency result is “inactive”.

On to `COP(=S)(OC)Oc1ccc([N+](=O)[O-])cc1`, for which the Potency entry was “inactive”.

As to `CCN(CC)C(=O)/C(Cl)=C(\C)OP(=O)(OC)OC`, the Potency entry is “inactive”.

In the case of `Brc1ccc(Oc2cc(Br)c(Br)cc2Br)c(Br)c1`, the Potency entry is “inactive”.

On to `c1ccc(NNc2ccccc2)cc1`, for which the Potency entry is “inactive”.

Regarding `NNC(N)=S`, the Potency result is “inactive”.

In the case of `CC(C)C(=O)OCC(C)(C)C(OC(=O)C(C)C)C(C)C` (stereo not given), the Potency result was “inactive”.

On to `CCC(C)(c1ccc(O)cc1)c1ccc(O)cc1`, for which the Potency result was “inactive”.

For `O=C(O)CC[N+](=O)[O-]`, the Potency result is “inactive”.

In the case of `CN(C)C(=O)Nc1ccc(Cl)cc1`, the Potency entry is “inactive”.

For `C=CCN(CC=C)C(=O)C(Cl)Cl`, the Potency result is “inactive”.

Turning to `CC(C)(OOC(C)(C)c1ccccc1)c1ccccc1`, the Potency entry was “inactive”.

`CCN(CC)N=O`: the Potency entry was “inactive”.

As to `Cc1ccc(OP(=O)(Oc2ccc(C)cc2)Oc2ccc(C)cc2)cc1`, the Potency result is “inactive”.

Take `CCC(C)(C)c1ccc(O)cc1`: the Potency result was “inactive”.

`O=C1C=CC(=O)C=C1`: the Potency result is “inactive”.

As to `CC(C)(c1cc(Cl)c(O)c(Cl)c1)c1cc(Cl)c(O)c(Cl)c1`, the Potency entry is “inactive”.

Regarding `CCCCN(CCCC)N=O`, the Potency entry was “inactive”.

For the compound `CCCCCCCCOC(=O)c1ccccc1C(=O)OCCCCCCCC`, the Potency entry was “inactive”.

For the compound `Oc1cc(Cl)ccc1Cl`, the Potency entry is “inactive”.

With `CCN(CC)C(=O)SCc1ccc(Cl)cc1`, the Potency entry is “inactive”.

As to `CCOC(=O)C(C)OC(=O)c1cc(Oc2ccc(C(F)(F)F)cc2Cl)ccc1[N+](=O)[O-]` (stereo not given), the Potency result was “inactive”.

Turning to `CC(C)c1ccc(CO)cc1`, the Potency result is “inactive”.

Turning to `C=C(C)[C@H]1Cc2c(ccc3c2O[C@@H]2COc4cc(OC)c(OC)cc4[C@@H]2C3=O)O1`, the Potency entry is “inactive”.

Regarding `c1ccc(-c2cccc(-c3ccccc3)c2)cc1`, the Potency result is “inactive”.

With `Cc1cccc(N)c1N`, the Potency result is “inactive”.

On to `O=c1oc2ccccc2c(O)c1C(CC(O)c1ccc(-c2ccc(Br)cc2)cc1)c1ccccc1` (stereo not given), for which the Potency result is “inactive”.

In the case of `Cc1c(COC(=O)[C@@H]2[C@H](/C=C(\Cl)C(F)(F)F)C2(C)C)cccc1-c1ccccc1`, the Potency entry is “inactive”.
